In PubChem BioAssay (NCATS) one finds outcome and Potency data, which are given here for eleven compounds.

“And” between values parts separate entries of the source, which are not always exact repeats. Identical values can stand only once. Inconclusive results are not listed. Some compounds were tested as several samples or in several runs, with calls that do not always agree. The source made the active and inactive calls. Unless noted, calls follow the shape of the dose curve; as a rule, active = well fitted curve in the direction sought with a large enough effect; inconclusive = small, poorly fitted or top-dose-only effect, or another doubt; inactive = no such curve, though single readings can be large; an effect the other way counts as inactive or inconclusive.

Assay [1] concerns the target Protein phosphatase 1D (Homo sapiens) (UniProt O15297). The assay can be described thus: Rhodamine-PBP qHTS Assay for Modulators of WT P53-Induced Phosphatase 1 (WIP1) (AID 1347425). The method in brief: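 Read-out: Rhodamine-PBP fluorescence (ex 525/em 598 nm) for released Pi, read each minute for 11 min after adding 10 uM VEPPL-pS-QETFS; signal taken as f1 minus pre-substrate f0. Enzyme 5 nM WIP1 with 1 hr room-temperature compound preincubation.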
In general terms: In qHTS, concentration-response curves come from the screen itself.

A short description of assay [2]: Primary qHTS for inhibitors of SARS-S pseudo-typed particle cell entry (AID 1479145; calls by dose curve; also: nearly all actives have a fitted effect of over 45% in size; also: potency is read from the fitted curve at half-maximal effect).
A short description of assay [3]: Primary qHTS for Huh7 cytotoxicity: counterscreen for inhibitors of MERS-S pseudotyped particle cell entry (AID 1479147; calls by dose curve).
Assay [4] is described as follows: Primary qHTS for inhibitors of MERS-S pseudo-typed particle cell entry (AID 1479149; calls by dose curve; also: nearly all actives have a fitted effect of over 60% in size; also: potency is read from the fitted curve at half-maximal effect).
Assay [5] is described as follows: Primary qHTS for Vero E6 cytotoxicity: counterscreen for inhibitors of SARS-S pseudo-typed particle cell entry (AID 1479150; calls by dose curve).
Assay [6] can be described thus: Primary qHTS for inhibitors of La Crosse Virus (LACV) - induced cell death in SH-SY5Y cells (AID 1508616).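 Also: top concentration of the series differs between compounds; higher means more rescue of cells from virus-induced death.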 In short, it runs like this: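 Protection against LACV-induced cell death is scored in SH-SY5Y cells exposed to compounds and virus (0.01 MOI) for 6 days. Data normalized to virus-infected DMSO wells and virus-free DMSO wells.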
For assay [7], the target named is Calcium and integrin-binding protein 1 (Homo sapiens) (UniProt Q99828). The assay can be described thus: Primary qHTS for Identification of Calcium Integrin Binding Protein 1 (CIB1) Competitor (AID 1508620). Also: potency is read from the fitted curve at half-maximal effect. The method in brief: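 CIB1-GST (1 uM final) and compound incubated 15 min at room temperature before adding FITC-alphaIIb peptide tracer (100 nM final). Competition for binding read by fluorescence polarization (ex 480, em 540) after another 15 min at room temperature.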
Chain of Calcium and integrin-binding protein 1 (Homo sapiens) (Q99828 whole entry, looked up): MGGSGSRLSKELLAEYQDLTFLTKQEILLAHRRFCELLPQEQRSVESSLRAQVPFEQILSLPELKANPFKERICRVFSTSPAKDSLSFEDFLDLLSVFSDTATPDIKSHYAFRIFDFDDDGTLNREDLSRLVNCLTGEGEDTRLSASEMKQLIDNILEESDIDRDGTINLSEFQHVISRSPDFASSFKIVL

Assay [8] in a line: Cell Viability qHTS for small molecule stabilizers of the endoplasmic reticulum resident proteome (AID 1508629).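 Also: potency is read from the fitted curve at half-maximal effect; compound exposure about 46 h in total before the viability read.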 The conditions noted are these: cell viability counter-screen, 100 nM thapsigargin for final 4 h.
Assay [9] is described as follows: Primary qHTS for small molecule stabilizers of the endoplasmic reticulum resident proteome: Secreted ER Calcium Modulated Protein (SERCaMP) assay (AID 1508630). In short, it runs like this: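 GLuc-SERCaMP-expressing SH-SY5Y cells, pretreated 16 h with compound, are challenged with thapsigargin to empty ER calcium stores; after 4 h, coelenterazine is added directly to the medium and luminescence is imaged.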

Assay [10] is described as follows: A High-Content qHTS Against Drug Library for the Identification of Small Molecules that Inhibit DYT1 Early Onset Primary Dystonia-Associated Cell Pathology (AID 1645839; calls by dose curve; also: potency is read from the fitted curve at half-maximal effect). In short, it runs like this: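 In this high-content image screen, delE TorsinA mislocalization in inducible Flp-In 293 cells is scored as %pathology, with cell count serving as the counterscreen. Compound exposure lasts 48 h under tetracycline induction in reduced-serum medium.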

The target of assay [11] is Cytochrome P450 3A4 (Homo sapiens) (UniProt P08684). In words: Cytochrome P450 family 3 subfamily A member 4 (CYP3A4) small molecule antagonists: luciferase qHTS assay (AID 1645841; active = well fitted curve in the direction sought with a large enough effect in the repeat runs; an effect the other way counts as inactive or inconclusive; also: nearly all actives have a fitted effect of over 45% in size). In short, it runs like this: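 Luminescent CYP3A4 activity readout: compounds plus enzyme-substrate mix 10 min at room temperature, reaction started with NADPH regenerating system for 1 h, stopped with detection reagent, read after 20 min. Ketoconazole served as control.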
Chain of Cytochrome P450 3A4 (Homo sapiens) (P08684 whole entry, looked up): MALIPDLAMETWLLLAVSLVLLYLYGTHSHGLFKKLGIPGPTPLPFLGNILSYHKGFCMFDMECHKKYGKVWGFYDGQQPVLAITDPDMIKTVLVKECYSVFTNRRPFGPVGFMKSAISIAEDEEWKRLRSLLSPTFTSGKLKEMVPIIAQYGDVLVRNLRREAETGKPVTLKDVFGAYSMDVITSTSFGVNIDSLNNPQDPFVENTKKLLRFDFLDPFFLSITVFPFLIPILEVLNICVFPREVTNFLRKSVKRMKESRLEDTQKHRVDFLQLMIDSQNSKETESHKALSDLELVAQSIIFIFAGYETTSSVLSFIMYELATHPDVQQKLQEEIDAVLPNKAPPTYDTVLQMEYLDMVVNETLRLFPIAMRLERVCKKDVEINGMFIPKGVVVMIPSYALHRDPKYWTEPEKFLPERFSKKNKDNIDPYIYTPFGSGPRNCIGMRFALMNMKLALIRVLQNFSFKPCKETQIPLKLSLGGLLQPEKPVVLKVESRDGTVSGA

Assay [12] is described as follows: Validation qHTS assay for inhibitors of Activation Induced Cytidine Deaminase (AID): UDG Counterscreen signal (AID 1347427). The method in brief: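 Counterscreen read of UDG activity (2 U/mL, 4/3x) in the FRET deamination format with AID (1 uM, 4/3x), DJC20/DJC23 substrates (250 nM, 4x), 4 h at room temperature. NaOH stop, fluorescence at 560 ex/665 em.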
Assay [13] has as its target Single-stranded DNA cytosine deaminase (Homo sapiens) (UniProt Q9GZX7). The assay can be described thus: Validation qHTS assay for inhibitors of Activation Induced Cytidine Deaminase (AID): AID signal (AID 1347429). In short, it runs like this:
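Fluorescence at 540 nm excitation and 590 nm emission reports ssDNA cytosine deamination by AID, with UDG in the same well. Compound-treated reactions ran 4 hr at room temperature with DJC20/DJC23 substrate, followed by 30 min NaOH treatment.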

For assay [14], the target named is Calcium and integrin-binding protein 1 (Homo sapiens) (UniProt Q99828). The assay can be described thus: Validation qHTS for Identification of Calcium Integrin Binding protein 1 (CIB1) Competitor (AID 1508618). Also: potency is read from the fitted curve at half-maximal effect. The method in brief: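 CIB1-GST (1 uM final) in 5 mM HEPES pH 7.4, 125 mM NaCl, 5 mM CaCl2, 0.01% Tween20 was preincubated 15 min at room temperature with compound (up to 114 uM), then FITC-alphaIIb peptide (100 nM) added for 15 min; fluorescence polarization read.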

Assay [15] has the same target. The assay can be described thus: Confirmatory qHTS for Identification of Calcium Integrin Binding Protein 1 (CIB1) Competitor (AID 1508617). Also: nearly all actives have a fitted effect of over 65% in size. In short, it runs like this: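 Fluorescence polarization competition: CIB1-GST (1 uM final) in 5 mM HEPES pH 7.4, 125 mM NaCl, 5 mM CaCl2, 0.01% Tween20 preincubated 15 min RT with compound (up to 114 uM), then FITC-alphaIIb peptide (100 nM) added, 15 min RT.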

Assay [16] concerns the target Cytochrome P450 2D6 (Homo sapiens) (UniProt P10635). The assay can be described thus: Cytochrome P450 family 2 subfamily D member 6 (CYP2D6) small molecule antagonists: luciferase biochemical (cell-free) qHTS assay (AID 1645840; active = well fitted curve in the direction sought with a large enough effect in the repeat runs; an effect the other way counts as inactive or inconclusive; also: potency is read from the fitted curve at half-maximal effect; nearly all actives have a fitted effect of over 55% in size). The method in brief: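 P450-Glo luminescent screen: recombinant CYP2D6 enzyme–proluciferin substrate mix preincubated with compound 10 min at room temperature, then NADPH regeneration added for 1 h at room temperature. Detection reagent added for 20 min; luciferin light read as relative luminescence units.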

Chain of Protein phosphatase 1D (Homo sapiens) (O15297 whole entry, looked up): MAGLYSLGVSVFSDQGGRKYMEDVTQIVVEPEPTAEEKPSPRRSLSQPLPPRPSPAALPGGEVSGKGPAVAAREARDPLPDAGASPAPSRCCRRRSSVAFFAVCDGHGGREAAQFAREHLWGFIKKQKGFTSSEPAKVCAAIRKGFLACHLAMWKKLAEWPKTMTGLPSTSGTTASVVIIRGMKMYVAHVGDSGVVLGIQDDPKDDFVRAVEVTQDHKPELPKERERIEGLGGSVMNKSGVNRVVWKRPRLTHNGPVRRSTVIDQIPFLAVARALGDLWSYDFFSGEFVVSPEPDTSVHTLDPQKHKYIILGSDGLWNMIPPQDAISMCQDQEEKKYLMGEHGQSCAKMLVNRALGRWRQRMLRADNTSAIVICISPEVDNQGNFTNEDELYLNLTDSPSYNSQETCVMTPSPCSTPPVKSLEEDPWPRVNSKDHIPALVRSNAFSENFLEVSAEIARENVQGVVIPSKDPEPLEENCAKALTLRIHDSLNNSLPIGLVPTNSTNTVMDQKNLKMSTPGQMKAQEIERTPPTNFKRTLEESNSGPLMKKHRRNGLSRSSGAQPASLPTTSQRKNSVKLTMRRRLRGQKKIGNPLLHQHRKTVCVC
Chain of Single-stranded DNA cytosine deaminase (Homo sapiens) (Q9GZX7 whole entry, looked up): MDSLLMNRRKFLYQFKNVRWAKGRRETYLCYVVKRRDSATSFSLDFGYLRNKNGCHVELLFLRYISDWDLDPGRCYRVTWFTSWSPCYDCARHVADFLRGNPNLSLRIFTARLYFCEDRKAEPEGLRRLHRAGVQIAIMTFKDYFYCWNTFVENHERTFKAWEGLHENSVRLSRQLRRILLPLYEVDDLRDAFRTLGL
Chain of Cytochrome P450 2D6 (Homo sapiens) (P10635 whole entry, looked up): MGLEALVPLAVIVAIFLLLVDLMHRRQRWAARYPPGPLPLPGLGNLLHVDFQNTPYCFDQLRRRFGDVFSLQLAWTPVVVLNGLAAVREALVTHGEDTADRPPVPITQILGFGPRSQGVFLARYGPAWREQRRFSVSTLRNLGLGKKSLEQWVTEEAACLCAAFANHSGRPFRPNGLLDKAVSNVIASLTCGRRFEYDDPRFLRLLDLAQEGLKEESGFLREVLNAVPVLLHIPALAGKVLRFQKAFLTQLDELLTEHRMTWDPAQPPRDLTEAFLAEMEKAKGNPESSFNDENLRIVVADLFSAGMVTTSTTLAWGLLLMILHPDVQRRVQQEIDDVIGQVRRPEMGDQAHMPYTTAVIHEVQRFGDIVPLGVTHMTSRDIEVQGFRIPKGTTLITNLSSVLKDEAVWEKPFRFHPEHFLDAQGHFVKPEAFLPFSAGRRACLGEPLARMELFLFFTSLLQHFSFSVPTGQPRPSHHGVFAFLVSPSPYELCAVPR

Take `Oc1cccc2cccnc12`: the compound was called inactive in [1], in assay [9] and in assay [11]. Also, the Potency entry in [2], in assay [3], in assay [5], in assay [6] and in assay [7] was “inactive” each time. Further, the Potency entry in assay [4] was “inactive and 3.55 µM (active)”; in [8], 20 µM (active); in assay [10] it was 31.6 µM (active) and inactive.

In the case of `Cc1cccc(C)c1NC1=NCCCS1`, the compound was classed as inactive in [1], in assay [12], in assay [13] and in assay [9]. Also, the Potency result in assay [3], in [4], in assay [5], in assay [6], in [14] and in assay [7] was “inactive” throughout. For the same compound, the Potency entry in assay [10] was “inactive”.

For the compound `CCCC(C)(COC(N)=O)COC(=O)NC(C)C` (stereo not drawn), the compound was classed as inactive in assay [1], in assay [12], in [13] and in [9]. In addition, the Potency result in assay [6], in [7] and in assay [10] was “inactive” in each case.

In the case of `CC[C@@H](CO)NC(=O)[C@@H]1C=C2c3cccc4c3c(cn4C)C[C@H]2N(C)C1`, the compound was classed as inactive in assay [1], in [12], in assay [13], in [15] and in assay [9]. Moreover, the Potency result in assay [2] and in [10] was “inactive” in each case. In addition, the Potency in assay [14] and in assay [7] was 44.7 µM (active) each time.

With `CCC(C(N)=O)N1CCCC1=O` (stereo not drawn), the compound was called inactive in [1] and in [9]. The Potency entry in [2], in assay [3], in assay [4], in [5], in [6] and in assay [7] was “inactive” in each case. Also, the Potency result in assay [10] is “inactive”.

Regarding `Cc1ncc(CNC(=O)N(CCCl)N=O)c(N)n1`, the compound was called inactive in assay [1], in [12], in assay [13] and in assay [9]. Moreover, the Potency result in assay [2], in assay [3], in assay [4], in [5], in assay [6] and in assay [14] was “inactive” in each case. The Potency result in [7] and in assay [10] was “inactive” throughout.

Take `O=c1[nH]c2ccccc2n1C1CCN(CCCC(c2ccc(F)cc2)c2ccc(F)cc2)CC1`: the call in assay [1], in assay [12], in [13] and in [9] was inactive. The Potency in assay [2] was 11.2 µM (active). The Potency result in assay [3], in assay [5], in assay [6], in assay [14] and in [7] was “inactive” in each case.

As to `N#CC(C#N)=Cc1ccc(O)c(O)c1`, the compound was classed as inactive in assay [1], in assay [12] and in assay [13]. In addition, the Potency entry in assay [6], in assay [14], in [7] and in assay [10] was “inactive” in each case.

Regarding `c1ccc2c(c1)OCC(C1=NCCN1)O2` (stereo not drawn), the compound was classed as inactive in [1], in assay [12], in [13] and in [9]. The Potency result in [6], in assay [14] and in [7] was “inactive” each time. The Potency in assay [16] was 19.5 µM (active).

In the case of `CC[C@@H](CO)NC(=O)[C@@H]1C=C2c3cccc4[nH]cc(c34)C[C@H]2N(C)C1`, the compound was called inactive in [1], in assay [12], in assay [13] and in assay [9]. For the same compound, the Potency result in assay [2], in assay [3], in assay [4], in [5], in assay [6] and in [10] was “inactive” each time.

Regarding `CC(C)(C)NCC(O)c1cc(Cl)c(N)c(Cl)c1` (stereo not drawn), the compound was called inactive in assay [1] and in assay [9]. Moreover, the Potency result in [2], in assay [3], in assay [4], in assay [5], in assay [6] and in [7] was “inactive” in each case. Further, the Potency result in assay [10] was “inactive”.
